Assay: E. coli acrAB mutant growth effects, primary screen, E. coli filamentation inducers, strain DRC39, OD650, 24 h (AID 1178);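 note: growth measured as culture turbidity by optical density at 650 nm; test concentration not given here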
Settings: higher = more signal, called active from +8 up or from −8 down

z-score, inactive:
CC(C)(C)OC(=O)CC[C@]1(C(=O)N2CCCCC2)COC(c2ccc(OCCCO)cc2)=N1 0.134, O=C1[C@@]23C=C(Br)[C@H](C[C@@H]2COC3)[C@@]12CO2 -0.417, O=C1C[C@@](C(=O)NCc2ccccc2)(c2ccc([N+](=O)[O-])cc2)[C@@H](c2ccc(CO)cc2I)N1CC12CC3CC(CC(C3)C1)C2 0.0207, O=C1C[C@@](C(=O)NCC(F)(F)F)(c2ccc([N+](=O)[O-])cc2)[C@@H](c2ccc(CO)cc2)N1CC12CC3CC(CC(C3)C1)C2 -0.229, CN1C(=O)C2C=CC(C(O)c3ccc(I)cc3)N(Nc3ccccc3)C2C1=O (stereo not given) -1.28, COc1cc(C(O)C2C=CC3C(=O)N(Cc4ccccc4)C(=O)C3N2n2cnnc2)cc(OC)c1OC (stereo not given) 0.904, C=C(COC)/C(=C/C[C@@H](OC(=O)c1ccncc1)c1ccccc1OCCO)c1cc(C(=O)OC)ccc1OC 0.404, CC(C)C[C@@H]1NC(=O)[C@@]23C(=O)N[C@@H](Cc4ccccc4)C2[C@H](C)[C@@]2(C)O[C@H]2C3/C=C/C/C=C\CNC(=O)[C@@H](C)NC1=O (stereo not given in full) 1.65, CCCNC(=O)[C@@]1(Sc2ccc(C)cc2)CC(=O)N(C(C)C)[C@@H]1c1ccc(CO)cc1I 0.337, CN1C(=O)C2C(C1=O)C1C=C(CCCO)C2C(c2cccs2)N1Cc1cc2c(cc1Br)OCO2 (stereo not given) 0.19, C=C(CCCC)/C(=C/C[C@H](OC(C)=O)c1ccc(OCCO)cc1)c1cc(C(=O)OC)ccc1OC 0.487, COC(=O)[C@@]1(Cc2ccc(OC)cc2)[C@H]2c3cc(C(=O)N4CCCC4)n(Cc4ccc(OC(F)(F)F)cc4)c3C[C@H]2CN1C(=O)c1ccccc1 -0.0079, CS(=O)(=O)CCOC(=O)C1=CC(CCCO)=CC(C2CC2)N(Cc2cccc(OC(F)(F)F)c2)C=C1C(=O)OCCS(C)(=O)=O (stereo not given) 0.9, COC(=O)C1=CC(CCCO)=CC(C)N(Cc2cccc(OC(F)(F)F)c2)C=C1C(=O)OC (stereo not given) 1.38, [N-]=[N+]=NCc1ccccc1[C@@H]1OC(c2ccc(OCCCO)cc2)=N[C@]1(Cc1ccccc1)C(=O)NCCN1CCOCC1 2.23, CC(C)C(=C=CC[C@@H](O)c1cccc(OCCO)c1)C[C@@H](O)c1ccccn1 0.267, O=C(NCC(O)CO)[C@@]1(CCS(=O)(=O)c2ccccc2)COC(c2ccc(OCCCO)cc2)=N1 (stereo not given in full) 0.243, CCOC(=O)C1=C[C@@H](c2ccccc2)N(S(=O)(=O)c2ccc(C)cc2)[C@H]1c1ccccc1 -0.86, CC(C)OC(=O)CC(=O)CC(O)c1ccc([N+](=O)[O-])cc1 (stereo not given) -0.346, COC(=O)C1N=C(c2ccc(OCCCO)cc2)N(c2ccccc2)O1 (stereo not given) 0.642, NC(=O)NCC#Cc1ccc2c(c1)[C@]1(C(=O)N2)[C@H](C(=O)N2CCN(c3ncccn3)CC2)[C@H]2C(=O)O[C@H](c3ccccc3)[C@H](c3ccccc3)N2[C@@H]1c1ccc(OCCO)cc1 0.436, [N-]=[N+]=Nc1ccccc1C[C@]1(C(=O)O)N=C(c2ccc(OCCCO)cc2)O[C@H]1c1ccccc1 -0.115, C=C(/C(=C/C[C@@H](OC(C)=O)c1ccc(OCCO)cc1)c1cc(C(=O)OC)ccc1OC)C(C)C -0.0333, COc1ccc(NC(=O)O[C@H]2[C@@H]3OC(=O)[C@H](Cc4cccc(Br)c4)C/C=C/C[C@@H](Cc4cccc(Br)c4)C(=O)O[C@H]3[C@@H](OC)O[C@@H]2CO)cc1 0.365, [N-]=[N+]=NCc1ccccc1[C@H]1OC(c2ccc(OCCCO)cc2)=N[C@@]1(CCS(=O)(=O)c1ccccc1)C(=O)NCc1ccccc1 1.01, COc1cc(NN2C(C(O)C3CCCCC3)C=CC3C(=O)N(C)C(=O)C32)cc(OC)c1OC (stereo not given) -0.276, O=C1[C@@H]2[C@@H](CC(COc3ccccc3)=C3[C@@H](CCc4ccccc4)OB(O)C[C@@H]32)C(=O)N1Cc1ccccc1 -0.304, O=C1OCCC=C[C@H]2OC34C=CCN(c5ccc(Cl)cc5)C(=O)[C@H]3N(CCCCCCO)C(=O)[C@@H]4C12 (stereo not given in full) 1.38, CCOC(=O)C[C@H]1[C@H](OC(=O)c2ccccc2-c2ccccc2)[C@@H](NC(=O)c2ccc3ccccc3n2)c2cc(OCCCO)ccc2N1C(=O)c1ccccc1 -0.745, COC(=O)[C@@]1(Cc2ccc(OC)cc2)[C@H]2c3cc(C(=O)N4CCCC4)n(Cc4ccc(S(C)(=O)=O)cc4)c3C[C@H]2CN1C(=O)c1ccccc1 -0.867, C=C[C@@H](C)[C@@H](OC(=O)Nc1ccc(SC)cc1)c1ccc(OCCO)cc1 -0.68, NCCCCCNC(=O)[C@@H]1C[C@@H]2C(=O)N3CCC[C@H]3C(=O)N2[C@@H]1c1ccc(O)cc1 -0.281, O=C1OCCC/C=C\[C@H]2OC34C=CCN(c5ccc6ccccc6c5)C(=O)[C@H]3N(CCCO)C(=O)[C@@H]4C12 (stereo not given in full) -0.0367, CC(=O)NCCCC[C@@H]1NC(=O)[C@@H]2C[C@H](C(=O)NCCCCCCN)[C@H](c3cccc(OCCO)c3)N2C1=O -0.0095, COCCOC(=O)N1C(=O)[C@@]2(c3cc(C#CCNC(N)=O)ccc31)[C@H](c1ccc(OCCO)cc1)N1[C@H](c3ccccc3)[C@H](c3ccccc3)OC(=O)[C@H]1[C@@H]2C(N)=O 0.146

Reference: PubChem BioAssay
